This note sets out measurements from PubChem BioAssay (NCATS).

SMILES strings stand for the structures. Records with an inconclusive call do not appear. A call without a number means that no potency is given here. More than one record can exist for a structure, and the calls need not agree. A number with no mark means an inactive call. Activity calls are given as the source filed them. Calls follow the shape of the dose curve; as a rule, active = well fitted cell-killing curve with a large enough effect; inconclusive = small, poorly fitted or top-dose-only effect; inactive = flat fitted curve, though single readings scatter.
Potency is read from the fitted curve at half-maximal effect.

One test is described as follows: Cell Viability - SH-SY5Y (AID 544). Also: nearly all actives have a fitted effect of over 55% in size. To be noted: SH-SY5Y neuroblastoma cell viability; at 92.2 µM (top of the series). From the text:
NIH Chemical Genomics Center [NCGC]
NIH Molecular Libraries Screening Centers Network [MLSCN]
National Institutes of Environmental Health Sciences [NIEHS]
National Toxicology Program [NTP]
We have developed a 1536-well cell-based assay for quantitative high throughput screening (qHTS) against a number of cell lines to determine in vitro cytotoxicity of small molecules. This particular assay uses the SH-SY5Y cell line which is derived from human neuroblastoma.
NCGC Assay Protocol Summary:
The CellTiter-Glo luminescent cell viability assay (Promega) is a homogeneous method to measure the number of viable cells in culture. The end point readout of this assay is based on quantitation of intracellular ATP, an indicator of metabolic activity, using the luciferase reaction. Luciferase catalyzes the oxidation of beetle Luciferin to oxyluciferin and light in the presence of ATP. The luminescent signal is proportional to amount of ATP present.
Using the CellTiter-Glo luminescent cell viability assay, the amount of cellular ATP was measured in the SH-SY5Y cell line with complete culture medium following compound treatment for 40 hours. The assay was performed in opaque white Kalypsys 1536-well plates. In the screen, tamoxifen and doxorubicin were used as positive controls. Library compounds were measured for their ability to cause acute toxicity in the cell line, as reflected by a decrease in intracellular ATP levels, in a concentration-dependent manner. […] AC50 values were determined from concentration-response data modeled with the standard Hill equation.
qHTS protocol for CellTiter Glo SH-SY5Y cellular assay
[Step] [Parameter] [Value] [Description]
1. Reagent; 5 uL; 1500 SH-SY5Y cells/well
2. Time; 5 hr; 37 °C incubation
4. Controls; 23 nL; Tamoxifen 0.34 uM to 100 uM & Doxorubicin 0.02 nM to 100 uM
5. Time; 40 hr; 37 °C incubation
6. Reagent; 5 uL; CellTiter Glo reagent
7. Time; 20 min; Room Temperature
8. Detection; Luminescence; Viewlux plate reader
Keywords: cell viability, cytotoxicity, SH-SY5Y cell line, luminescence, NTPHTS, NTPHTS_NCGC, NIEHS, EPA, DSSTox, MLSMR, MLSCN, NIH Roadmap, qHTS, NCGC
For the compound `CC(=O)[C@H]1CC[C@H]2[C@@H]3CCC4=CC(=O)CC[C@]4(C)[C@H]3CC[C@]12C`, the viability change, negative = cytotoxic was -22.5%.

The same test, now with this note: SH-SY5Y neuroblastoma cell viability; viability change, negative = cytotoxic: at 92.2 µM (top of the series).
As for `Cc1ncc([N+](=O)[O-])n1CCO`, the Potency entry was “inactive”.
For `CCc1cc(C(N)=S)ccn1`, the Potency result is “inactive”.
Regarding `NNC(=O)c1ccncc1`, the Potency result was “inactive”.
On the same count and under the same terms, as for `Cc1noc(NS(=O)(=O)c2ccc(N)cc2)c1C`, the entry is “inactive”; as for `CC(=O)Oc1ccccc1C(=O)Nc1ncc([N+](=O)[O-])s1`, 25.1 µM (active); as for `NC(N)=NC(N)=NCCc1ccccc1`, “inactive”.
Consider `Cc1ccnc2c1NC(=O)c1cccnc1N2C1CC1`, for which the Potency entry was “inactive”.
As for `CC(=O)[C@H]1CC[C@H]2[C@@H]3CCC4=CC(=O)CC[C@]4(C)[C@H]3CC[C@]12C`, the viability change, negative = cytotoxic was -101% (active).
Regarding `CN(C)c1ccc(C(=C2C=CC(=[N+](C)C)C=C2)c2ccc(N(C)C)cc2)cc1`, the Potency was 1.58 µM (active).
As for `Cc1cc(NS(=O)(=O)c2ccc(N)cc2)no1`, the Potency entry was “inactive”.
Same read-out and setting: next, `CC1=NN(c2ccccc2)C(=O)C1`: “inactive”; `O=C(O)c1cc(=O)[nH]c(=O)[nH]1`: “inactive”.
Turning to `COc1ccc2cc3[n+](cc2c1OC)CCc1cc2c(cc1-3)OCO2`, the Potency entry is “inactive”.
On the same count and under the same terms, next, `Cc1nnc(NS(=O)(=O)c2ccc(N)cc2)s1`: “inactive”.
Still for that read-out and setting: as for `N=C(N)c1ccc(OCCCCCOc2ccc(C(=N)N)cc2)cc1`, the entry is “inactive”; as for `C[C@]12C=CC(=O)C=C1CC[C@@H]1[C@@H]2C(=O)C[C@@]2(C)[C@H]1CC[C@]2(O)C(=O)CO`, “inactive”.
Still for that read-out and setting: next, `O=C(N[C@H](CO)[C@H](O)c1ccc([N+](=O)[O-])cc1)C(Cl)Cl`: “inactive”.
